# Out of some 5,500 compounds screened, about 2,000 (36%) were called active. Inconclusive results (about 18%) are left out. The list shows a part of the results. Unmarked numbers belong to inactive results. Cut-off read from the data, not from the text of the source: active = normalized growth mostly below about 0.91 (no sharp cut-off); inconclusive = no clear call, values can overlap the other calls; inactive = mostly above about 0.92.
# Test: chemical genetic growth profiling, strain panel (AID 1159580);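 note: tested at 20 µM; growth read once vehicle control cultures reached saturation at 30 °C; 1 = growth at the plate median or of vehicle wells; lower values mean less growth of the strain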
# Conditions: S. cerevisiae deletion strains, growth OD
# [1] = locus YAL013W, strain DEP1, active compounds read low
# [2] = locus YGR078C, strain PAC10, active compounds read low
# [3] = locus YMR263W, strain SAP30, active compounds read low
# [4] = locus YMR307W, strain GAS1, active compounds read low
# [5] = locus YNL128W, strain TEP1, active compounds read low
# [6] = locus YNL153C, strain GIM3, active compounds read low
# [7] = locus YPL055C, strain LGE1, active compounds read low
# [8] = locus YBR229C, strain ROT2, active compounds read low
# [9] = locus YDL101C, strain DUN1, active compounds read low
# [10] = locus YDR150W, strain NUM1, active compounds read low
# [11] = locus YEL061C, strain CIN8, active compounds read low
# [12] = locus YGR229C, strain SMI1, active compounds read low
# [13] = locus YHR030C, strain SLT2, active compounds read low
# [14] = locus YHR087W, strain rtc3, active compounds read low
# [15] = locus YJR043C, strain POL32, active compounds read low
# [16] = locus YJR075W, strain HOC1, active compounds read low
# [17] = locus YLR039C, strain RIC1, active compounds read low
# [18] = locus YLR058C, strain SHM2 (second series), active compounds read low
# [19] = locus YLR085C, strain ARP6, active compounds read low
# [20] = locus YLR262C, strain YPT6, active compounds read low
# [21] = locus YML094W, strain GIM5, active compounds read low
# [22] = locus YMR219W, strain ESC1, active compounds read low
# [23] = locus YNL298W, strain CLA4 (second series), active compounds read low
# [24] = locus YNL322C, strain KRE1, active compounds read low
# [25] = locus YNR030W, strain Alg12, active compounds read low
# [26] = locus YPL241C, strain CIN2, active compounds read low
# [27] = locus YPR135W, strain CTF4, active compounds read low
structure (smiles),measurement,setting,value
Nc1ncnc2c1ncn2[C@@H]1O[C@H](C(=O)NC2CC2)[C@H](O)C1O (some centres undefined),normalized growth,[1],1
same,normalized growth,"locus YAL040C, strain CLN3, active compounds read low",0.986
same,normalized growth,"locus YCL061C, strain MRC1 (second series), active compounds read low",1
same,normalized growth,"locus YER002W, strain NOP16, active compounds read low",1
same,normalized growth,[2],1.01
same,normalized growth,[3],0.986
same,normalized growth,[4],1.04
same,normalized growth,[5],0.998
same,normalized growth,[6],1.03
same,normalized growth,"locus YNL175C, strain NOP13, active compounds read low",1
same,normalized growth,"locus YNL197C, strain WHI3, active compounds read low",0.986
same,normalized growth,"locus YNL224C, strain SQS1, active compounds read low",1.01
same,normalized growth,"locus YOR083W, strain WHI5 (second series), active compounds read low",1.01
same,normalized growth,[7],1
O=[N+]([O-])c1ccc(-c2nn[nH]n2)cc1,normalized growth,[1],0.992
same,normalized growth,[8],0.987
same,normalized growth,[9],0.988
same,normalized growth,[10],1.01
same,normalized growth,[11],1.01
same,normalized growth,[2],0.989
same,normalized growth,[12],0.987
same,normalized growth,[13],0.955
same,normalized growth,[14],0.993
same,normalized growth,[15],1.01
same,normalized growth,[16],0.992
same,normalized growth,"locus YKL190W, strain CNB1, active compounds read low",0.975
same,normalized growth,[17],0.968
same,normalized growth,[18],0.984
same,normalized growth,[19],1.04
same,normalized growth,[20],0.871
same,normalized growth,[21],1.04
same,normalized growth,[22],0.994
same,normalized growth,[3],1.01
same,normalized growth,[4],1.11
same,normalized growth,[5],0.971
same,normalized growth,[6],0.995
same,normalized growth,[23],0.965
same,normalized growth,[24],0.99
same,normalized growth,[25],0.98
same,normalized growth,[7],0.993
same,normalized growth,[26],0.999
same,normalized growth,[27],0.967
COC(=O)CSCCc1nc(-c2ccc([N+](=O)[O-])cc2)cs1,normalized growth,[1],1
same,normalized growth,[8],0.972
same,normalized growth,"locus YCL061C, strain MRC1, active compounds read low",0.97
same,normalized growth,[9],0.967
same,normalized growth,"locus YDL134C, strain PPH21, active compounds read low",0.976
same,normalized growth,[10],0.991
same,normalized growth,[11],0.986
same,normalized growth,[2],0.978
same,normalized growth,[12],0.965
same,normalized growth,[13],0.683 (active)
same,normalized growth,[14],0.987
same,normalized growth,[15],0.971
same,normalized growth,[16],0.946
same,normalized growth,[17],0.919
same,normalized growth,[18],0.964
same,normalized growth,[19],0.717 (active)
same,normalized growth,[20],0.915
same,normalized growth,[21],0.994
same,normalized growth,[22],0.975
same,normalized growth,[3],0.968
same,normalized growth,[6],1.01
same,normalized growth,[23],0.927
same,normalized growth,[24],0.965
same,normalized growth,[25],0.969
same,normalized growth,[7],0.971
same,normalized growth,[26],0.911
same,normalized growth,[27],0.894
